Laboratory results reported in PubChem BioAssay (NCATS).
Records with an inconclusive call do not appear. Activity calls are given as the source filed them. Calls come from the whole dose curve; as a rule, active = well fitted curve in either direction with a large enough effect (not every such curve was filed as active); inconclusive = small, poorly fitted or top-dose-only effect, or another doubt; inactive = flat fitted curve, though single readings scatter.

Experiment: Stat Signaling Pathway (AID 446);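 note: ME-180 cervical cancer cells given 40 pM IL-6 alongside compound; SIE-controlled beta-lactamase reporter measured as 460/530 nm FRET emission ratio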
Conditions: ME-180 SIE beta-lactamase reporter, IL-6 stimulated, 5 h; at 7.69 µM (top of the series) unless noted
How it was run: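 Reporter line: ME-180 cervical carcinoma, SIE-beta-lactamase. Treatment: compound with 40 pM IL-6, 5 hrs, 37 C, in low-serum OPTI-MEM with 10 mM HEPES pH 7.3. Detection: 460/530 nm fluorescence.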
% is set by controls: 0 for no effect and ±100 for the full control effect.

activity, negative = inhibition, inactive:
CC(=O)NCCNc1ccnc(-c2ccccc2C(F)(F)F)n1 11.9%
CCNc1ncc2nc(-c3cc(F)cc(F)c3)c(=O)n(C[C@H]3CCCO3)c2n1 -1.58%
COc1cccc(-c2cncnc2N(C)Cc2ccco2)c1 7.72%
COc1ccccc1-c1ccc2ncnc(NC3CCNCC3)c2c1 3.74%
O=c1cnc2cnc(N3CCOCC3)nc2n1C1CC1 -6.14%
CCNc1ncc2nc(C)c(=O)n(-c3ccc(OC)cc3)c2n1 -9.6%
CCNc1ncc2nc(C)c(=O)n(Cc3cccs3)c2n1 -7.43%
Cn1c(=O)c(-c2cccs2)nc2cncnc21 -17.1%
CN(C)c1ncc2ncc(=O)n(C3CC3)c2n1 -11.1%
CCNc1ncc2nc(C)c(=O)n(Cc3ccc(F)cc3)c2n1 -2.29%
CN(C)C(=O)c1ccc(-c2nc(NC3CCNCC3)c3ccccc3n2)cc1 11.2%
COc1ccccc1CNc1ncncc1-c1cccnc1 5.57%
COc1cccc(Nc2ncc3nc(C)c(=O)n(C)c3n2)c1 -12.2%
Cc1cnc(CNc2ncncc2-c2cccc(C#N)c2)cn1 9.2%
Cc1nc2cnc(Nc3ccccc3)nc2n(C2CC2)c1=O -10.8%
CCNc1ncc2nc(C)c(=O)n(C3CC3)c2n1 -2.73%
CCNc1ncc2nc(-c3cn(C)c4ccccc34)c(=O)n(-c3ccc(OC)cc3)c2n1 -5.46%
CN(C)C(=O)c1ccc(-c2cncnc2N2CCNCC2)cc1 9.81%
Cc1noc(C)c1-c1ccc2ncnc(NC3CCNCC3)c2c1 10.3%
CCNc1ncc2nc(C)c(=O)n(C)c2n1 -8.23%
COc1ccc(CNc2ncncc2-c2cccnc2)c(OC)c1 0.586%
COc1ccc(-n2c(=O)cnc3cnc(N4CCOCC4)nc32)cc1 -10.3%
Fc1ccc(Nc2ncncc2-c2ccoc2)cc1 4.97%
Cn1c(=O)cnc2cnc(OCc3ccccc3)nc21 -10.5%
COc1cccc(Nc2ncc3nc(C)c(=O)n(CCc4ccccc4)c3n2)c1 -6.89%
COc1ccc2[nH]cc(CCNc3ncncc3-c3c(C)noc3C)c2c1 -10.2%
Cc1noc(C)c1-c1cc(Nc2ccccc2)ncn1 -5.08%
COc1ccc(Oc2ncc3ncc(=O)n(C)c3n2)cc1 -7.6%
COCCNc1cc(-c2ccccc2C)ncn1 13.1%
CS(=O)(=O)Nc1cccc(-c2cncnc2Nc2ccc(F)cc2)c1 13.7%
c1ccc2c(NC3CCNCC3)nc(-c3ccoc3)nc2c1 7%
c1csc(CNc2cc(-c3ccoc3)ncn2)c1 3.9%
COc1ccc(CNc2cc(-c3ccoc3)ncn2)c(OC)c1 19.9%
O=c1cnc2cnc(Nc3ccccc3)nc2n1Cc1ccc(F)cc1 -3.92%
Fc1ccc(Nc2ccnc(-c3ccoc3)n2)cc1 8.8%
COc1ccccc1-c1cc(NCc2ccccc2)ncn1 2.32%
N#Cc1cccc(-c2cncnc2NCc2cccs2)c1 3.27%
CNc1cc(-c2c(C)noc2C)ncn1 27.1%
